High-throughput results deposited in PubChem BioAssay by National Center for Advancing Translational Sciences (NCATS).
NPC1 promoter act: activators of NPC1 promoter; Huh7 NPC1 promoter luciferase reporter, 24 h; Potency, µM (titrated, usually from 9.22 µM), for the others: at the top dose activation, usual class: activators; actives 2.4% (n = 320,000); AID 485313; also: % of control where 0% means no effect; nearly all actives have a fitted effect of over 60% in size
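Readout is luciferase luminescence, reflecting NPC1 promoter activation in stably transfected Huh7 cells after 24 h compound exposure at 37 °C in reduced-serum medium with 10% FBS.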
FLuc counter: inhibits or activates purified firefly luciferase, miR-21 counter-screen. purified FLuc, Km substrates, luminescence inhibition. P08659. Potency, µM (series often up to 57.5 µM), for the others: at the top dose activity change, negative = inhibition, hits mostly inhibitors. actives 6.9% (n = 360,000);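 also: plate controls were vehicle for no effect and reference inhibitor for full effect; nearly all actives have a fitted effect of over 55% in size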
Target sequence (P08659 whole entry, looked up): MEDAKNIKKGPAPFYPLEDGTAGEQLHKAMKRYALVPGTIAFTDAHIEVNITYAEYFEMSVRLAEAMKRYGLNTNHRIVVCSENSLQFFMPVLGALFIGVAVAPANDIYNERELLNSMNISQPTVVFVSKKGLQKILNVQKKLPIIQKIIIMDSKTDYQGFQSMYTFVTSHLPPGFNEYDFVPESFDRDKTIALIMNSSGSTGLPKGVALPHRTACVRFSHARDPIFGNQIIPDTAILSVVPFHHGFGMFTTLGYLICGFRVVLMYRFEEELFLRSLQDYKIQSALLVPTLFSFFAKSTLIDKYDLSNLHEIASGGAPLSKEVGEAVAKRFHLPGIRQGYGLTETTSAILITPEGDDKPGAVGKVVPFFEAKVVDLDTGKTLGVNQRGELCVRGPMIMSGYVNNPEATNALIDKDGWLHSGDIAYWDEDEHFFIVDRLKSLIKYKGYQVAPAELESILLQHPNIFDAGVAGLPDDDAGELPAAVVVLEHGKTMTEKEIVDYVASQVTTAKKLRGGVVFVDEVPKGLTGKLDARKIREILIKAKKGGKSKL
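Biochemical qHTS of compounds, final roughly 60 µM downward over six points, against 10 nM purified firefly luciferase using Km concentrations of substrates (10 uM D-luciferin, 10 uM ATP) in Tris acetate pH 7.5 buffer; luminescence output.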
Rab9 promoter act: activates the Rab9 promoter. Huh7 Rab9 promoter-luciferase reporter, luminescence, 24 h. Potency, µM (doses to about 9.22 µM), for the others: at the top dose activation, negative = inhibition, most hits filed as activators. actives 2.8% (n = 320,000). AID 485297; also: % of control where 0% means no effect; nearly all actives have a fitted effect of over 60% in size
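Luminescence from Amplite-detected luciferase (10 minutes, ambient) reports Rab9 promoter activation. Before that, stable Rab9-luciferase Huh7 cells (1500/well, reduced-serum OP-MEM I plus 10% FBS) were exposed to compound for 24 hours at 37C.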
ELG1 DNA repair: ELG1-dependent DNA repair inhibition; actives 2.3% (n = 330,000); HEK293T ELG1-luciferase reporter, luminescence, 16 h; DNA damage induced by 5-fluorouridine; Potency, µM (titrated, usually from 46.1 µM), for inactives: at the top dose activity change, negative = inhibition, most hits filed as inhibitors; also: % is scaled to controls: 0 for no effect and ±100 for the full control effect; nearly all actives have a fitted effect of over 55% in size
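Reporter activity after DNA damage by 5-fluorouridine is monitored. Compound-treated cells incubate 16 hr at 37 °C, then ONE-Glo is added for 30 min before luminescence reading.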
SMN2 splice up: increases expression of the SMN2 splice variant. HEK293 SMN2-luciferase splicing reporter, luminescence, 30-36 h. Potency, µM (titrated, usually from 46.1 µM), inactives show top-dose activity change, positive = activation, hits mostly activators. actives 2.8% (n = 210,000). AID 1458; also: % of control where 0% means no effect; nearly all actives have a fitted effect of over 55% in size
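HEK293 cells carry an SMN2 minigene-luciferase reporter in which exon 7 inclusion puts luciferase in frame. Cells were seeded at 2000 cells/well, attached for 10-12 hours, then exposed to compounds for 30-36 hours at 37C before ONE-Glo luminescence.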
ELG1 genotoxic: genotoxicity induction in ELG1-luciferase HEK293T cells | Potency, µM (titrated, usually from 46 µM), without a hit: at the highest dose activity change, positive = activation, most hits filed as activators | actives 1.3% (n = 330,000) | HEK293T ELG1-luciferase reporter, luminescence, 16 h; also: % of control where 0% means no effect; nearly all actives have a fitted effect of over 60% in size
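Genotoxic stress is detected as increased luminescence from luciferase-tagged ELG1 in HEK293T cells, measured with ONE-Glo after a 16 hr treatment at 37 °C.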
Numbers without * were called inactive; u = inconclusive; x = no result given; [ ] = another dose, or the depositor's remark. Shown are actives, neighbours in structure and some others; about 9.3% of the full set was active somewhere. Calls follow the shape of the dose curve; as a rule, active = well fitted curve in the direction sought with a large enough effect; inconclusive = small, poorly fitted or top-dose-only effect, or another doubt; inactive = no such curve, though single readings can be large; an effect the other way counts as inactive or inconclusive. Potency is read from the fitted curve at half-maximal effect.

SMILES | NPC1 promoter act | FLuc counter | Rab9 promoter act | ELG1 DNA repair | SMN2 splice up | ELG1 genotoxic
O=c1c2ccccc2nc(/C=C/c2cccc([N+](=O)[O-])c2)n1CCO | -1% | -2% | -3% | u | -8% | -7%
O=C(O/N=C1\C(=O)N(c2ccccc2)c2ccccc21)C1CC1 | -6% | -20% | 8% | -13% | -4% | -3%
CCn1c(COc2ccc(C)cc2)nc2ccccc21 | u | 8.5µM* | 2.8µM* | u | x | 13%
CCOC(=O)C1CCCN(C(=O)c2cc(-c3ccco3)nc3ccccc23)C1 (configuration not stated) | x | x | x | 7% | x | 2%
Cc1ccc(N2C(=O)C3CCCN3C2=S)cc1Cl (configuration not stated) | -4% | 3% | 1% | 0% | x | -2%
CC(Nc1ccc2c(c1)OCCO2)C(=O)N1CCc2ccccc21 (configuration not stated) | 10% | 27µM* | 29% | u | 16% | 12%
CC(C)(C)C(=O)OCOC(=O)[C@@H]1N2C(=O)[C@@H](N=CN3CCCCCC3)[C@H]2SC1(C)C | 1% | -1% | 0% | 8% | -1%[20.6 µM] | -4%
CCN(CC(=O)Nc1ccc(NC(C)=O)cc1)C(=O)/C=C/c1ccc2c(c1)OCO2 | -2% | u | 0% | u | x | 10%
FCCCOc1ccc(-c2ccnc(-c3ccccc3)n2)cc1 | 11% | 12µM* | 20% | u | -8% | -1%
N/C(CS(=O)(=O)c1ccccn1)=N\OC(=O)c1ccccc1Cl | 2µM* | u | 2.2µM* | u | x | u
O=C(NCc1cccnc1)NC1(C(F)(F)F)Oc2ccccc2O1 | -3% | 5% | -18% | -8% | x | 4%
O=C(NC1CCCCCC1)C(=O)NC1CCCC1 | u | u | 2.2µM* | u | 13µM* | 19%
CNC(=O)/C(C#N)=C/c1cccc(Oc2ccccc2)c1 | -4% | 8.5µM* | -3% | u | x | u
CSc1ccc(C2c3[nH]c4ccccc4c3CCN2C(=O)c2ccnn2C)cc1 (configuration not stated) | 11% | 11µM* | 3.5µM* | u | x | 16%
N#CC1(NC(=O)Cn2ncc(Cl)c(Cl)c2=O)CCCCC1 | -40% | 6% | -41% | 5.8µM* | x | -51%
Cc1ccc(C(=O)Nc2ccc3c(c2)OCCO3)o1 | u | 3µM* | u | u | x | 3.3µM*
C=CCOc1ccc(CNc2nccs2)cc1 | 2% | 13µM* | 25% | u | u | 14%
COc1ccc(CN(C(=O)c2cc3ccccc3oc2=O)C2CCS(=O)(=O)C2)cc1OC (configuration not stated) | 4µM* | 19µM* | u | u | u | u
CC(C)S(=O)(=O)C1=NSC2=NC(=O)/C(=C\c3ccc(-c4ccccc4)o3)C(=N)N21 | 1% | u | -14% | -24% | 23% | -6%
C/C(=N\Nc1nc2ccccc2[nH]1)c1ccc(C)o1 | 22% | 11µM* | u | u | 18µM* | u
O=C(Cc1ccccc1)NNC(=O)Nc1ccccc1 | -2% | 17µM* | 2% | 7% | x | -2%
O=C(N/N=C\c1cn[nH]c1-c1ccccc1)c1cccs1 | 0% | 24µM* | 1% | 4% | 19% | 13%
O=C(CSc1nnc2sc3ccccc3n12)c1ccco1 | 23% | 11µM* | u | u | 11µM* | u
CCOC(=O)c1sc(NC(=O)Nc2cccc(Cl)c2)cc1C | 2.5µM* | 1.7µM* | u | u | u | u
O=C(Nc1ccc(F)cc1)Nc1ccc2c(c1)OCO2 | 8% | 3% | -5% | 0% | x | 1%
SMILES | NPC1 promoter act | FLuc counter | Rab9 promoter act | ELG1 DNA repair | SMN2 splice up | ELG1 genotoxic
Cc1c(NC(=S)N/N=C/c2ccc(Br)cc2)c(=O)n(-c2ccccc2)n1C | -1% | 2% | -6% | -2% | x | 0%
CN1CCN(C(=O)c2cnn(-c3ccccc3)c2NC(=O)c2ccccc2Br)CC1 | 1% | -4% | 1% | 19% | x | 1%
O=C(CS(=O)(=O)Cc1ccccc1)Nc1nnc(C2CCCCC2)s1 | 16% | -15% | 4% | 8% | -29% | -4%
CC(C)(C)c1ccc(C(=O)Nc2ccc(CN3CCS(=O)(=O)CC3)cc2)cc1 | -17% | 9.5µM* | -31% | 7% | x | -1%
CCOc1ccc2nc(NC(=O)CSc3nc(-c4ccccc4)c(C#N)c(=O)[nH]3)sc2c1 | 0% | 17µM* | 2% | u | x | 11%
COc1ccc(Nc2nc(Cl)c(C=O)s2)cc1 | -2% | u | -2% | -1% | -18% | -7%
Cc1ccccc1CNC(=O)C1CCN(c2nn3cc(-c4ccc(F)cc4)nc3s2)CC1 | x | 1% | x | x | x | x
NS(=O)(=O)c1ccc(NC(=O)COC(=O)C23CC4CC(CC(C4)C2)C3)cc1 | -1% | -3% | 0% | 0% | -11% | 1%
Cc1ccc(-c2noc(-c3ccccc3C(=O)N3CCCC3)n2)cc1 | 10% | 24µM* | 5% | u | -8% | u
Nc1ccc2c(C(F)(F)F)cc(C(F)(F)F)nc2n1 | -4% | -1% | -6% | 5% | -14% | 0%
N=C1/C(=C/c2ccc(-c3cccc(C(=O)O)c3)o2)C(=O)N=C2SC=C(c3ccccc3)N12 | 0% | 24µM* | 25% | u | 17% | 2%
CCNc1nc(Nc2ccc(C)c(Cl)c2)c2cnn(C)c2n1 | 0% | -1% | -4% | 9.2µM* | x | -1%
O=C(c1ccc(COc2ccc(F)cc2)o1)n1cc(Br)cn1 | -3% | 0% | 1% | 0% | 1% | 6%
Cc1onc(-c2c(F)cccc2Cl)c1C(=O)N1CCSCC1 | 2% | -2% | 2% | -5% | x | -2%
COc1cc(NC(=O)c2ccco2)c(OC)cc1NC(=O)CCC(=O)Nc1cc(C)cc(C)c1 | 0% | 5% | -6% | 21µM* | -16% | -26%
CCc1ccc(NC(=O)Cc2ccc(OC)cc2)cc1 | 18% | u | 3% | u | u | 13%
